This is part of a sample that, as a whole, favours compounds with a hit. Of some 83,000 tested, about 20% had one in any assay.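 Compound tested at a single concentration for 48 hours in 96-well plates; a percent growth value below 10 was scored as active.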 Unmarked numbers belong to inactive results. Calls of active or inactive are those of the source.
These compounds were tested on TK-10 renal (assay: NCI-60 one-dose screen, 48 h (100 = growth as untreated, 0 = no growth, -100 = all killed)). Conditions: 10 µM unless noted.

Q: For `N#Cc1c(NC(=O)c2ccc([N+](=O)[O-])o2)[n+]([O-])c2cc(F)c(F)cc2[n+]1[O-]`, which growth is on record?
A: 179%

Q: Which growth does the source give for `CC(C)(C)OC(=O)N1C/C(=C\c2cccs2)C(=O)/C(=C/c2cccs2)C1` here?
A: 110%

Q: How did the growth turn out when `CC(Cc1nnc(SCC(=O)Nc2ccc(I)cc2)n1N)c1ccccc1` (stereo unspecified) was run?
A: 89.9%

Q: For `COC(=O)CC/C(C)=N\Nc1ccc([N+](=O)[O-])cc1`, which growth is on record?
A: 63.3%

Q: Which growth does the source give for `COc1ccccc1OCC(=O)Nc1sc2c(c1C(N)=O)CCC2` here?
A: 104%

Q: How did the growth turn out when `CC(=O)N1Cc2ccccc2C(C)Cc2cc(Cl)ccc21` (stereo unspecified) was run?
A: 98.4%

Q: `COc1ccc(/C(=N/O)c2cc(OC)c(OC)c(OC)c2)c(OC)c1N` was tested. Which growth did it give?
A: 35.3%

Q: With `CC(C)CCC[C@@H](C)[C@H]1CC[C@H]2[C@@H]3CC[C@H]4C/C(=N/O)CC[C@]4(C)[C@H]3CC[C@]12C` as the compound, how does the growth read?
A: 105%

Q: With `C/C(=N\NC(=O)CC#N)c1cc2cc(Cl)ccc2o1` as the compound, how does the growth read?
A: 114%

Q: For `CCC#CC[C@H]1C/C=C2/C(=O)C=C[C@@H]2C/C=C\CCCC(=O)O1`, which growth is on record?
A: -1.68% (active)

Q: With `Cc1cc(C(=O)O)c(N)c(C)n1` as the compound, how does the growth read?
A: 101%

Q: `CCCCCCOc1ccc(C2(Cl)c3ccccc3N(C)c3ccccc32)cc1` was tested. Which growth did it give?
A: 76.7%

Q: How did the growth turn out when `CC(C)N(Cc1ccc(CN(C(=O)CCl)C(C)C)cc1)C(=O)CCl` was run?
A: 70.5%

Q: With `COc1cc(-n2nc(C(=O)Nc3ccc(C(=O)O)cc3)nc2-c2ccccc2)cc(OC)c1OC` as the compound, how does the growth read?
A: 79.1%

Q: With `NC(=O)NNC(=O)c1ccccc1` as the compound, how does the growth read?
A: 103%

Q: `CC1Cc2c(N(C)C)ncnc2N(C)c2ccc(O)cc21` (stereo unspecified) was tested. Which growth did it give?
A: 95.9%

Q: How did the growth turn out when `O=S(=O)(NCCCNc1cc(-c2cn(-c3ccccc3)nc2-c2cccc(O)c2)ccn1)c1ccc(C(F)(F)F)cc1` was run?
A: 77.7%

Q: For `Cc1ccc(S(=O)(=O)N2CCC(C(=O)Nc3ccc(F)cc3F)CC2)cc1`, which growth is on record?
A: 85.3%

Q: `COc1ccc2c(c1)NC(=O)CN2c1nc(NC2CC2)nc2ccccc12` was tested. Which growth did it give?
A: 23.6%

Q: For `C=C1C(=O)O[C@H]2[C@H]1CC/C(COC(=O)NCCc1cccc(OC)c1)=C\CC[C@@]1(C)O[C@@H]21`, which growth is on record?
A: 24.9%

Q: How did the growth turn out when `COc1cc(-c2csc(NC(=O)c3cc(C(F)(F)F)cc(C(F)(F)F)c3)n2)cc(OC)c1OC` was run?
A: 33%

Q: With `Clc1nc(Cl)c2ncn(C/C=C/Cn3cnc4c(Cl)nc(Cl)nc43)c2n1` as the compound, how does the growth read?
A: 79.9%

Q: For `Cc1ccc2c(c1)C(C)Cc1c(ncnc1-n1cnc3ccccc31)N2C` (stereo unspecified), which growth is on record?
A: 13.8%

Q: With `CCN(CC)S(=O)(=O)c1ccc2[nH]c(=O)cc(C(=O)Nc3ccc(OC)cc3OC)c2c1` as the compound, how does the growth read?
A: 115%

Q: How did the growth turn out when `COC(=O)CCCCCN=Cc1c(O)c(O)c(C(C)C)c2cc(C)c(-c3c(C)cc4c(C(C)C)c(O)c(O)c(C=NCCCCCC(=O)OC)c4c3O)c(O)c12` was run?
A: 3.95% (active)

Q: `CCC(=O)Oc1ccc2c(c1)CC[C@@H]1[C@@H]2CC[C@]2(C)C[C@H](OC(=O)CC)C[C@@H]12` was tested. Which growth did it give?
A: 105%

Q: With `C=C1C(=O)O[C@H]2[C@H]1CC/C(COC(=O)NCc1cc(OC)cc(OC)c1)=C\CC[C@@]1(C)O[C@@H]21` as the compound, how does the growth read?
A: -1.01% (active)

Q: Which growth does the source give for `O=C(Nc1ccc(I)cc1)c1cc([N+](=O)[O-])ccc1O` here?
A: 40%

Q: Which growth does the source give for `O=C(CNC(=O)c1cccc2ccccc12)Nc1ccccc1Oc1ccccc1` here?
A: 19.8%

Q: With `O=C(/C=C/CN1CCOCC1)Nc1cc2c(Nc3ccc(F)c(Cl)c3F)ncnc2cc1OCCOC(F)F` as the compound, how does the growth read?
A: 33.9%

Q: `O=C(NCCc1c[nH]c2ccccc12)C1Cc2ccccc2CN1C(=O)c1ccco1` (stereo unspecified) was tested. Which growth did it give?
A: 110%

Q: Which growth does the source give for `Nc1cc2c(cc1N)-c1cc(N)c(N)cc1C2` here?
A: 110%

Q: `COc1ccc(/C(=N\O)c2cc(OC)c(OC)c(OC)c2)c(OC)c1N` was tested. Which growth did it give?
A: 9.72% (active)

Q: `CCC(c1ccc(OC)cc1)C(CC)c1ccc(O)c(CN2CCCC2)c1` (stereo unspecified) was tested. Which growth did it give?
A: 54.5%

Q: How did the growth turn out when `CC(C)(C)c1cc(-c2nc3ccc(N4CCN(CCO)CC4)cc3[nH]2)cc(C(C)(C)C)c1O` was run?
A: 87.6%

Q: `OCc1c(-c2ccccc2)nc2sccn12` was tested. Which growth did it give?
A: 106%

Q: `O=C(OCCCCOC(=O)n1cnc2ccccc21)n1cnc2ccccc21` was tested. Which growth did it give?
A: 110%

Q: With `OC1CC2c3ccccc3C1c1ccccc12` (stereo unspecified) as the compound, how does the growth read?
A: 96.9%

Each compound was assayed on ACHN renal in the same assay as above. Conditions: 10 µM unless noted.

Q: With `N#Cc1c(NC(=O)c2ccc([N+](=O)[O-])o2)[n+]([O-])c2cc(F)c(F)cc2[n+]1[O-]` as the compound, how does the growth read?
A: 109%

Q: How did the growth turn out when `CC(C)(C)OC(=O)N1C/C(=C\c2cccs2)C(=O)/C(=C/c2cccs2)C1` was run?
A: 97.2%

Q: How did the growth turn out when `CC(Cc1nnc(SCC(=O)Nc2ccc(I)cc2)n1N)c1ccccc1` (stereo unspecified) was run?
A: 86.5%

Q: Which growth does the source give for `COC(=O)CC/C(C)=N\Nc1ccc([N+](=O)[O-])cc1` here?
A: 36.2%

Q: Which growth does the source give for `COc1ccccc1OCC(=O)Nc1sc2c(c1C(N)=O)CCC2` here?
A: 32.2%

Q: With `CC(=O)N1Cc2ccccc2C(C)Cc2cc(Cl)ccc21` (stereo unspecified) as the compound, how does the growth read?
A: 109%

Q: `COc1ccc(/C(=N/O)c2cc(OC)c(OC)c(OC)c2)c(OC)c1N` was tested. Which growth did it give?
A: 43.3%

Q: How did the growth turn out when `CC(C)CCC[C@@H](C)[C@H]1CC[C@H]2[C@@H]3CC[C@H]4C/C(=N/O)CC[C@]4(C)[C@H]3CC[C@]12C` was run?
A: 110%

Q: How did the growth turn out when `C/C(=N\NC(=O)CC#N)c1cc2cc(Cl)ccc2o1` was run?
A: 96.1%

Q: How did the growth turn out when `CCC#CC[C@H]1C/C=C2/C(=O)C=C[C@@H]2C/C=C\CCCC(=O)O1` was run?
A: -86.8% (active)

Q: How did the growth turn out when `Cc1cc(C(=O)O)c(N)c(C)n1` was run?
A: 109%

Q: `CCCCCCOc1ccc(C2(Cl)c3ccccc3N(C)c3ccccc32)cc1` was tested. Which growth did it give?
A: 61%

Q: How did the growth turn out when `CC(C)N(Cc1ccc(CN(C(=O)CCl)C(C)C)cc1)C(=O)CCl` was run?
A: 5.84% (active)

Q: With `COc1cc(-n2nc(C(=O)Nc3ccc(C(=O)O)cc3)nc2-c2ccccc2)cc(OC)c1OC` as the compound, how does the growth read?
A: 36.1%

Q: Which growth does the source give for `NC(=O)NNC(=O)c1ccccc1` here?
A: 109%

Q: With `CC1Cc2c(N(C)C)ncnc2N(C)c2ccc(O)cc21` (stereo unspecified) as the compound, how does the growth read?
A: 101%

Q: With `O=S(=O)(NCCCNc1cc(-c2cn(-c3ccccc3)nc2-c2cccc(O)c2)ccn1)c1ccc(C(F)(F)F)cc1` as the compound, how does the growth read?
A: 31.5%

Q: With `Cc1ccc(S(=O)(=O)N2CCC(C(=O)Nc3ccc(F)cc3F)CC2)cc1` as the compound, how does the growth read?
A: 107%

Q: Which growth does the source give for `COc1ccc2c(c1)NC(=O)CN2c1nc(NC2CC2)nc2ccccc12` here?
A: 24.9%

Q: With `C=C1C(=O)O[C@H]2[C@H]1CC/C(COC(=O)NCCc1cccc(OC)c1)=C\CC[C@@]1(C)O[C@@H]21` as the compound, how does the growth read?
A: -9.71% (active)

Q: Which growth does the source give for `COc1cc(-c2csc(NC(=O)c3cc(C(F)(F)F)cc(C(F)(F)F)c3)n2)cc(OC)c1OC` here?
A: 36.1%

Q: For `Clc1nc(Cl)c2ncn(C/C=C/Cn3cnc4c(Cl)nc(Cl)nc43)c2n1`, which growth is on record?
A: 90%

Q: How did the growth turn out when `Cc1ccc2c(c1)C(C)Cc1c(ncnc1-n1cnc3ccccc31)N2C` (stereo unspecified) was run?
A: 35.4%

Q: How did the growth turn out when `CCN(CC)S(=O)(=O)c1ccc2[nH]c(=O)cc(C(=O)Nc3ccc(OC)cc3OC)c2c1` was run?
A: 103%

Q: For `COC(=O)CCCCCN=Cc1c(O)c(O)c(C(C)C)c2cc(C)c(-c3c(C)cc4c(C(C)C)c(O)c(O)c(C=NCCCCCC(=O)OC)c4c3O)c(O)c12`, which growth is on record?
A: 15.5%

Q: Which growth does the source give for `CCC(=O)Oc1ccc2c(c1)CC[C@@H]1[C@@H]2CC[C@]2(C)C[C@H](OC(=O)CC)C[C@@H]12` here?
A: 73%

Q: For `C=C1C(=O)O[C@H]2[C@H]1CC/C(COC(=O)NCc1cc(OC)cc(OC)c1)=C\CC[C@@]1(C)O[C@@H]21`, which growth is on record?
A: 5.79% (active)

Q: Which growth does the source give for `O=C(Nc1ccc(I)cc1)c1cc([N+](=O)[O-])ccc1O` here?
A: 48.8%

Q: Which growth does the source give for `O=C(CNC(=O)c1cccc2ccccc12)Nc1ccccc1Oc1ccccc1` here?
A: 29.9%

Q: For `O=C(/C=C/CN1CCOCC1)Nc1cc2c(Nc3ccc(F)c(Cl)c3F)ncnc2cc1OCCOC(F)F`, which growth is on record?
A: 14.2%

Q: How did the growth turn out when `O=C(NCCc1c[nH]c2ccccc12)C1Cc2ccccc2CN1C(=O)c1ccco1` (stereo unspecified) was run?
A: 96.6%

Q: Which growth does the source give for `Nc1cc2c(cc1N)-c1cc(N)c(N)cc1C2` here?
A: 96%

Q: Which growth does the source give for `COc1ccc(/C(=N\O)c2cc(OC)c(OC)c(OC)c2)c(OC)c1N` here?
A: 40.5%

Q: For `CCC(c1ccc(OC)cc1)C(CC)c1ccc(O)c(CN2CCCC2)c1` (stereo unspecified), which growth is on record?
A: 39.3%

Q: Which growth does the source give for `CC(C)(C)c1cc(-c2nc3ccc(N4CCN(CCO)CC4)cc3[nH]2)cc(C(C)(C)C)c1O` here?
A: 89.2%

Q: How did the growth turn out when `OCc1c(-c2ccccc2)nc2sccn12` was run?
A: 98.4%

Q: How did the growth turn out when `O=C(OCCCCOC(=O)n1cnc2ccccc21)n1cnc2ccccc21` was run?
A: 101%

Q: Which growth does the source give for `OC1CC2c3ccccc3C1c1ccccc12` (stereo unspecified) here?
A: 111%
